Data reported in PubChem BioAssay (NCATS).
Where “and” joins values, the source holds several entries; their conditions need not be identical. Identical values can stand only once. Inconclusive results are not listed. Calls of active or inactive are those of the source. Unless noted, the call rests on the fitted dose curve; in most records, active means well fitted curve in the direction sought with a large enough effect; inconclusive means small, poorly fitted or top-dose-only effect, or another doubt; inactive means no such curve, though single readings can be large; an effect the other way counts as inactive or inconclusive.

Key:
[1] = biological target: Cytochrome P450 1A2 (Homo sapiens) (UniProt P05177); assay: p450-cyp1a2 (AID 410; calls by dose curve; further: potency means the concentration at half of the fitted maximal effect;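 on activity change, negative = inhibition: -100% = full effect of reference inhibitor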)
Cytochrome P450 1A2 (Homo sapiens), sequence (P05177 whole entry, looked up): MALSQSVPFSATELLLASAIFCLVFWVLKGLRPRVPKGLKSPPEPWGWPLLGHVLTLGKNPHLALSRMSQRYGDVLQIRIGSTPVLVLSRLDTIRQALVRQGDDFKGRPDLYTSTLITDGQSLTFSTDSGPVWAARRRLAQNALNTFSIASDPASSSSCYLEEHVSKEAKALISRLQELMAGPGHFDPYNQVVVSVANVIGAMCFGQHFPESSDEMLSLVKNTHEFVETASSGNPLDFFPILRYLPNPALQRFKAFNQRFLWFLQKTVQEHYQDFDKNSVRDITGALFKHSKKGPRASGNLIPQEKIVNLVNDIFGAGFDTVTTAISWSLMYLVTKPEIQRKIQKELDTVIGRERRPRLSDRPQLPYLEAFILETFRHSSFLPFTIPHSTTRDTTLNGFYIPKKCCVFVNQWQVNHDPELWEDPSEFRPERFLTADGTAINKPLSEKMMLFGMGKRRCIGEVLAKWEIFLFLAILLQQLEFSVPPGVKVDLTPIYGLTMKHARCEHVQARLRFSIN
Outline: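 Luminescent demethylation readout: Luciferin-ME (100uM, equal to Km) turned over by 20nM CYP1A2 for 60 min at room temperature after NADPH regeneration addition, following 10 min compound preincubation. Normalization used 57 uM furafylline as full inhibition.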

[2] = biological target: Glucocorticoid receptor (Homo sapiens) (UniProt P04150); assay: GR-GFP Redistribution (AID 450;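 active means compounds whose dose series gives a full or clear partial fitted curve of increased nuclear translocation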; further: potency means the concentration at half of the fitted maximal effect); conditions: U2OS GR-GFP nuclear translocation, laser cytometry, 2 h
[3] = biological target: Glucocorticoid receptor (Homo sapiens) (UniProt P04150); assay: GR-EFC Redistribution (AID 451; calls by dose curve; further: potency means the concentration at half of the fitted maximal effect); conditions: CHO-K1 GR-EFC translocation, beta-gal luminescence, 2 h
Outline: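 CHO-K1 cells stably expressing nuclear-localized β-gal enzyme acceptor and GR fused C-terminally to the enzyme donor fragment; ligand-driven nuclear translocation restores β-gal by complementation. Compounds titrated up to 46 uM final, 2 h at 37 °C; luminescence read.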

[4] = qHTS Assay for Lipid Storage Modulators (AID 1519; calls by dose curve); conditions: Drosophila S3 cells, BODIPY lipid droplet/cell ratio, laser cytometry, cells loaded with oleic acid
Outline: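 Cells seeded at 5,000 per well were treated with compounds over a concentration series and loaded with oleic acid (400 uM, as added). Lipid droplet fluorescence (488 nm excitation, 500-530 nm channel) was read by laser-scanning cytometry and normalized to 20 uM Triacsin C.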

[5] = biological target: DNA dC->dU-editing enzyme APOBEC-3G (Homo sapiens) (UniProt Q9HC16); assay: qHTS for inhibitors of Vif-A3G interactions: Validation (AID 588379); further: 0% is about no effect
DNA dC->dU-editing enzyme APOBEC-3G (Homo sapiens), sequence (Q9HC16 whole entry, looked up): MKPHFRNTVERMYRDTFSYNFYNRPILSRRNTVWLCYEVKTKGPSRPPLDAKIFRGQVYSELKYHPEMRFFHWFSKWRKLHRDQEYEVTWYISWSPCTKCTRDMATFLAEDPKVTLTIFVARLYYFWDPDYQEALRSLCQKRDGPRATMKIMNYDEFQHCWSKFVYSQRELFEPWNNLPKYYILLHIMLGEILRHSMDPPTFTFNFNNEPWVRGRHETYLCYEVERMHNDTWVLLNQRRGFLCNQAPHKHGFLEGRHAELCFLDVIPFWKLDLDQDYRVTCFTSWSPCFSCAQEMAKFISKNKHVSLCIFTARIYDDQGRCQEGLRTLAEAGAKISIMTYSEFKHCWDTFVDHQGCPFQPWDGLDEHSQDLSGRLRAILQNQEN
Outline: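 Yellow fluorescence (Ex 488, Em 500-530) of Vif-coexpressing HeLa A3G-eYFP cells, scanned by Acumen cytometer, reports blocked A3G degradation. Cells plated at 700/well overnight at 37 deg C before compound addition, then a further overnight compound incubation at 37 deg C.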

[6] = tested on: Zika virus NS2B-NS3 protease; assay: Primary screen GU AMC qHTS for Zika virus inhibitors (AID 1347154); further: nearly all actives have a fitted effect of over 70% in size; further: potency means the concentration at half of the fitted maximal effect;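 on activity change, negative = inhibition: 0% = no-inhibitor control and -100% = no-enzyme control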
Outline: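 Unlinked Zika NS2B hydrophilic domain/NS3 protease domain noncovalent complex (25 nM final) in 10 mM Tris-HCl pH 8.0, 0.01% Tween 20, with AMC peptide substrate. Fluorescence (ex 340, em 450 nm) change over 15 min, room temperature; percent inhibition fitted to 4-parameter Hill equation.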

[7] = Primary qHTS for small molecule stabilizers of the endoplasmic reticulum resident proteome: Secreted ER Calcium Modulated Protein (SERCaMP) assay (AID 1508630); further: on the % scale 0 is the no-effect control and ±100 the full control effect
Outline: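 The SH-SY5Y reporter protocol was run at 3 concentrations up to 38.3 uM (primary) or 11 concentrations (follow-up): 16 h compound, 100 nM thapsigargin for 4 h, then extracellular luciferase luminescence.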

[8] = biological target: Mitogen-activated protein kinase 10 (Mus musculus) (UniProt Q61831); assay: JNK3 AlphaScreen Assay (AID 530; active means well fitted curve in either direction with a large enough effect, not every such curve was filed as active;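 further: kinase came from lysate of stimulated human HepG2 cells; signal reports phosphorylation of biotinylated GST-cJun 1-79 at Ser73 with 10 µM ATP; on the % scale 0 is the no-effect control and ±100 the full control effect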)
Outline: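 Phosphorylation of biotinylated GST-cJun(1-79) at Ser73 is measured by AlphaScreen proximity luminescence. Enzyme is JNK3 in HepG2 lysates activated with interleukin-1beta and tumor necrosis factor alpha; ATP is 10 uM final.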

[9] = biological target: 3',5'-cyclic-AMP phosphodiesterase 4B (Homo sapiens) (UniProt Q07343); assay: qHTS Assay for Inhibitors of PDE-IV (AID 607; active means well fitted activation curve with a large enough effect in the main read-out, with a control signal flat, not every such curve was filed as active; further: potency means the concentration at half of the fitted maximal effect)
3',5'-cyclic-AMP phosphodiesterase 4B (Homo sapiens), sequence (Q07343 whole entry, looked up): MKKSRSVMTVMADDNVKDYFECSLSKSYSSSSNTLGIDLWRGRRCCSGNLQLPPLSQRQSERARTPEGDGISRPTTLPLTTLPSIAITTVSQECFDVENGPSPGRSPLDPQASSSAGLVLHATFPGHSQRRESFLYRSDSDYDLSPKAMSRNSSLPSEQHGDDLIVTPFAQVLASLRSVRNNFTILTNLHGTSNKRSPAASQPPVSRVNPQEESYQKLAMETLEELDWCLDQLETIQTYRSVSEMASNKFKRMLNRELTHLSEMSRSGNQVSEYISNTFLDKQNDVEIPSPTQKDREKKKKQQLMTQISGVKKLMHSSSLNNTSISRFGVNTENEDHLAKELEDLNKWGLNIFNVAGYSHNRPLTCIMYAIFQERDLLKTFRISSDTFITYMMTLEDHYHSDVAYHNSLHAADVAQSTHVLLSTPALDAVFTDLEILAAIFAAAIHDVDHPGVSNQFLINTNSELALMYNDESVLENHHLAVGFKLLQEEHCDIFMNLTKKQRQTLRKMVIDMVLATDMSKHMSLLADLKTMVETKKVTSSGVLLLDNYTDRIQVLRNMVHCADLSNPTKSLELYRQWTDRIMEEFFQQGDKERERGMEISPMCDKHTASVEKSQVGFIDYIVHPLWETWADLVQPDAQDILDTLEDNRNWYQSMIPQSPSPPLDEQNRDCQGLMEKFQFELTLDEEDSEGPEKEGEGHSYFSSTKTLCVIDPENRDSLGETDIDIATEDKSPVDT
Outline: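 ACTOne HEK293 cells carry a modified cAMP-gated CNG channel and express endogenous PDE4; plated 1000 cells/well, compounds up to 22.9 uM final. Membrane-potential dye fluorescence (ex 535/em 590) was read; parental cells received 10 uM forskolin + 100 uM RO 20-1724.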

[10] = biological target: Cytochrome P450 3A4 (Homo sapiens) (UniProt P08684); assay: qHTS Assay for Activators of Cytochrome P450 3A4 (AID 885); further: nearly all actives have a fitted effect of over 65% in size
Cytochrome P450 3A4 (Homo sapiens), sequence (P08684 whole entry, looked up): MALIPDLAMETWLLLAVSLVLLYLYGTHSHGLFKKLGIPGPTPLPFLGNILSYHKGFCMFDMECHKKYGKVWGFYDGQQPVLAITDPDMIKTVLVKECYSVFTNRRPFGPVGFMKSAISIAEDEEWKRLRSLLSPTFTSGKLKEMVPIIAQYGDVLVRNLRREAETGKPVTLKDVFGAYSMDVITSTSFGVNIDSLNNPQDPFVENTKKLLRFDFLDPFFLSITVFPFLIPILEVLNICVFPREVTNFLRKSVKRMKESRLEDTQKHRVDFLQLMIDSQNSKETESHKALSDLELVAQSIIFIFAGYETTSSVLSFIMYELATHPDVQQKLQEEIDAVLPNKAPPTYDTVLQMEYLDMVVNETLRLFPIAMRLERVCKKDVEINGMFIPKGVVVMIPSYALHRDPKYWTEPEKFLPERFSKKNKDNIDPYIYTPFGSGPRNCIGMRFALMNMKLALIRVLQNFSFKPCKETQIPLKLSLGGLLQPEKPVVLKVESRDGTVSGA
Outline: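 CYP3A4 activity: Luciferin-PPXE O-dealkylation, 25uM substrate, 200mM KPO4, RT throughout. Read-out is luciferase luminescence; higher values reflect activation.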

[11] = biological target: Cytochrome P450 2D6 (Homo sapiens) (UniProt P10635); assay: qHTS Assay for Inhibitors and Substrates of Cytochrome P450 2D6 (AID 891); further: nearly all actives have a fitted effect of over 60% in size; further: potency means the concentration at half of the fitted maximal effect
Cytochrome P450 2D6 (Homo sapiens), sequence (P10635 whole entry, looked up): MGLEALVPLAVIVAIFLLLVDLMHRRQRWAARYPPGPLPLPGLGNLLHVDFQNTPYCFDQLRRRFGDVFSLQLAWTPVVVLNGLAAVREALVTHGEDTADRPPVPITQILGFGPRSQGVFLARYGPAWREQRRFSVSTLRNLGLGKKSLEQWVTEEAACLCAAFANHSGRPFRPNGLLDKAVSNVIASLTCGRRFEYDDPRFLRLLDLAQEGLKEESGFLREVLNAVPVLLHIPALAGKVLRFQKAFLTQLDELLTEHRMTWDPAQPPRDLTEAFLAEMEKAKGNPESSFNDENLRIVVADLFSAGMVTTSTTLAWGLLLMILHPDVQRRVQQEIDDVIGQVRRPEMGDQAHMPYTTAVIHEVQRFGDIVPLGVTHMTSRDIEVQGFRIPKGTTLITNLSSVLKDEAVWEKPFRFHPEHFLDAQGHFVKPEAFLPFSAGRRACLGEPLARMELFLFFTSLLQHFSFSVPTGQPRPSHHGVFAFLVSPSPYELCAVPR
Outline: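 Luminescent read-out of luciferin formed by 5 nM human CYP2D6 demethylating 30 uM Luciferin-ME EGE (Km level) over 60 min at room temperature after NADPH regeneration addition. Data normalized to full inhibition by 1.43 uM quinidine.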

[12] = biological target: Ubiquitin carboxyl-terminal hydrolase 1 (Homo sapiens) (UniProt O94782); assay: Inhibitors of USP1/UAF1: Pilot qHTS (AID 504865);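 further: rhodamine fluorescence freed from ubiquitin-rhodamine substrate followed over time; top concentration of the series differs between compounds; on the % scale 0 is the no-effect control and ±100 the full control effect; nearly all actives have a fitted effect of over 35% in size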
Outline: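 In 50mM HEPES pH 7.8 containing 0.5mM EDTA, 1mM TCEP, 0.1 mg/ml BSA and 0.01% Tween-20, 1nM USP1/UAF1 is exposed to compound for 15 min, then Ub-Rho (150nM final) is added and fluorescence is read over time.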

[13] = NFAT Signaling Pathway (AID 444; active means well fitted curve in either direction with a large enough effect, not every such curve was filed as active;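 further: carbachol stimulus at about its EC50 of 1 µM final; on the % scale 0 is the no-effect control and ±100 the full control effect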); conditions: Jurkat NFAT-bla M1, carbachol, beta-lactamase ratio, 5 h
Outline: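 Jurkat cells carrying an NFAT-driven β-lactamase reporter and co-transfected muscarinic M1 receptor were treated with compound plus carbachol (1 uM final, an EC50 level) for 5 h at 37 °C. CCF4 loading followed for 1 h at RT; 460/530 nm ratio gave %activity.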

[14] = Stat Signaling Pathway (AID 446; active means well fitted curve in either direction with a large enough effect, not every such curve was filed as active;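 further: ME-180 cervical cancer cells given 40 pM IL-6 alongside compound; SIE-controlled beta-lactamase reporter measured as 460/530 nm FRET emission ratio; on the % scale 0 is the no-effect control and ±100 the full control effect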)
Outline: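 Compound effects on IL-6-induced STAT reporter activity were measured in ME-180 cells. After overnight culture, cells were co-treated with 40 pM IL-6 for 5 hrs before beta-lactamase substrate loading at room temperature.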

[15] = AP1 Signaling Pathway (AID 357; active means well fitted curve in either direction with a large enough effect, not every such curve was filed as active)
Outline: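 Titration-series screen for positive or negative modulators of EC50 EGF-induced signaling in ME-180 cells carrying an AP-1-driven beta-lactamase reporter. After 5 hours at 37 degrees Celsius, CCF4 460nm/530nm emission ratio gave %Activity; AC50 values derived.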

[16] = biological target: Guanine nucleotide-binding protein G(i) subunit alpha-1 (Homo sapiens) (UniProt P63096); assay: qHTS Assay for Inhibitors of RGS12 GoLoco Motif Activity (Green Fluorophore) (AID 879);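 further: 0% = labeled peptide with Gαi1 and full inhibition = labeled peptide alone without protein; negative values mean loss of peptide binding seen as reduced polarization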
Guanine nucleotide-binding protein G(i) subunit alpha-1 (Homo sapiens), sequence (P63096 whole entry, looked up): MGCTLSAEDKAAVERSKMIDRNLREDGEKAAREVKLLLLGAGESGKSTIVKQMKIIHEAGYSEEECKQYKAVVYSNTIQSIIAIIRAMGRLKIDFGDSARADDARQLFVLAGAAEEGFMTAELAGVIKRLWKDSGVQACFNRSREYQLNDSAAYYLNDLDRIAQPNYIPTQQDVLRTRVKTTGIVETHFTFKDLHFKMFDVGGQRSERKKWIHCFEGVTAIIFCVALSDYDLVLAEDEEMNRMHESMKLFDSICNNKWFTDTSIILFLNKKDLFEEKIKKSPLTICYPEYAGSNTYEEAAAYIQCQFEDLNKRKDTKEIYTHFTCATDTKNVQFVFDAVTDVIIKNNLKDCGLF
Outline: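 A drop in FITC polarization marked displacement of the FITC-tagged RGS12 GoLoco peptide (10 nM) from Gαi1 (50 nM). Compounds were incubated 10 min at room temperature in Tris pH 7.5 buffer containing 150 mM NaCl, 0.1 mM GDP and 0.05% NP40; unlabeled peptide titration served as control.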

[17] = biological target: Pyruvate kinase (Leishmania mexicana) (UniProt Q27686); assay: qHTS Validation Assay for Inhibitors of Leishmania Mexicana Pyruvate Kinase (AID 945);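 further: 0% = DMSO only neutral control wells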
Pyruvate kinase (Leishmania mexicana), sequence (Q27686 2-499 E452W): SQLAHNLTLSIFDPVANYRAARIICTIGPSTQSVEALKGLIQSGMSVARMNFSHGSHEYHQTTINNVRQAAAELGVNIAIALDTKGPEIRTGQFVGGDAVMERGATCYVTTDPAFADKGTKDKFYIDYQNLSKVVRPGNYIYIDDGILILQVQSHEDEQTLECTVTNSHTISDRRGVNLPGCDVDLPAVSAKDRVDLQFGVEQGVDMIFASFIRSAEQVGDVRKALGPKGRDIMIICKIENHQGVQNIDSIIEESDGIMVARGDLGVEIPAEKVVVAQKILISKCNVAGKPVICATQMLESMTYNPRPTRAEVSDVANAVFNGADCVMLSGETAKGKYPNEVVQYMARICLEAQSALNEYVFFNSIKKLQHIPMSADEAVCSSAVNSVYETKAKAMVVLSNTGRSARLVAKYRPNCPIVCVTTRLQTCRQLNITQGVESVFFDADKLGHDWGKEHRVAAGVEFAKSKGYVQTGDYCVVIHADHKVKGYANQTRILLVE
Outline: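 Mutant LmPYK (E451W), 0.2 nM, plus 0.5 mM PEP and 0.1 mM ADP in 50 mM imidazole pH 7.2 containing 0.01% Tween 20 and 0.05% BSA. Incubated 1 h at room temperature; luminescence via PKLight, normalized to DMSO.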

[18] = biological target: Pyruvate kinase PKM (Homo sapiens) (UniProt P14618); assay: qHTS Assay for Activators of Human Muscle Pyruvate Kinase (AID 954; active means well fitted curve in the direction sought with a large enough effect, not every such curve was filed as active;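 further: 0% = uninhibited enzyme and -100% = no enzyme or full thiadiazolimine inhibition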)
Pyruvate kinase PKM (Homo sapiens), sequence (P14618 whole entry, looked up): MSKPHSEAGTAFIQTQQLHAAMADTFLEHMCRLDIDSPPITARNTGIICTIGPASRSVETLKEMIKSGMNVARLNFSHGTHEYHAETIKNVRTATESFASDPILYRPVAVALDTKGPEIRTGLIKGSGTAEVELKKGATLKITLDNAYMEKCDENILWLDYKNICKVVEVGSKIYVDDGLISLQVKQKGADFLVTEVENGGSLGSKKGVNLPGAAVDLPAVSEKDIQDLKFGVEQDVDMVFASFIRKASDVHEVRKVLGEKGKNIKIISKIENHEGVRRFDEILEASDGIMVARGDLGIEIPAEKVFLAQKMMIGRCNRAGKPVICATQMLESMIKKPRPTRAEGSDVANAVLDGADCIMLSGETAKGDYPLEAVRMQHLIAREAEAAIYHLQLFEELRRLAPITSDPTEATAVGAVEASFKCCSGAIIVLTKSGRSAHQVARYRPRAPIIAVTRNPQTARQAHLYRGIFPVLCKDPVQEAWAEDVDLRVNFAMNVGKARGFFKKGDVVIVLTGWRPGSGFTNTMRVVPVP
Outline: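 A coupled luminescent readout tracked ATP made from ADP by purified PKM2. Final conditions included 0.1 nM enzyme, PEP and ADP at 0.5 and 0.1 mM, pH 7.2 imidazole buffer with BSA, and a one-hour room-temperature reaction.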

[19] = biological target: Alpha-galactosidase A (Homo sapiens) (UniProt P06280); assay: Counterscreen for Glucocerebrosidase Inhibitors: qHTS Assay for Human alpha-Galactosidase at pH 4.5 (AID 992); further: 0% is about no effect
Alpha-galactosidase A (Homo sapiens), sequence (P06280 whole entry, looked up): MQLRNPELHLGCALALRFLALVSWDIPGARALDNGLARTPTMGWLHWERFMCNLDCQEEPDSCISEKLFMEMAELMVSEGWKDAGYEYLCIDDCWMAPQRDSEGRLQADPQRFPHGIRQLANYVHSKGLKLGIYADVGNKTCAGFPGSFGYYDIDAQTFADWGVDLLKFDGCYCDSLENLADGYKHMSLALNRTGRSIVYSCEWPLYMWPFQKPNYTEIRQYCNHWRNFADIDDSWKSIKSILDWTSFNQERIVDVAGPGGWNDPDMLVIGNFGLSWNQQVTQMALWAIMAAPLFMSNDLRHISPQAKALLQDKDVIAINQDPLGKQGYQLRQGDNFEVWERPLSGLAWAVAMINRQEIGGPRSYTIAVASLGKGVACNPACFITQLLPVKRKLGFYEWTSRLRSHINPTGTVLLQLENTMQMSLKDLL
Outline: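 Citrate buffer pH 4.5, Tween-20 0.005%. Enzyme 2 nM, substrate 80 uM, 20 min RT. Stop pH 10. Fluorescence Ex 365/Em 440. AC50 by Hill fit.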

[20] = biological target: alpha-glucosidase (Oryza sativa, rice) (UniProt Q653V4); assay: Counterscreen for Glucocerebrosidase Inhibitors: qHTS Assay for Rice alpha-Glucosidase at pH 5.0 (AID 997);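 further: 0% = full activity with enzyme and -100% = basal without enzyme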
Outline: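 Endpoint fluorogenic assay at pH 5.0: compounds (0.7 nM to 77 uM) titrated against 4 nM rice enzyme and 400 uM 4-MU-alpha-glucoside for 20 min at room temperature; NaOH/glycine stop, read ex 365/em 440 nm, Hill-fitted AC50.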

[21] = measured here: cell count channel max response
[22] = measured here: lipid channel max response

NC[C@H](CS(=O)(=O)O)c1ccc(Cl)cc1
inactive: Potency [1] | Potency [2] > 46 µM | Potency [3] > 46 µM | activity change, negative = inhibition ([4]; at 57.5 µM (top of the series)) 3.36% | Potency [5] | Potency [6] | Potency [7]
7.7%: max response [4, 21]
12%: max response [4, 22]

c1ccc(C[C@@H](c2ccccc2)N2CCCCC2)cc1
active: Potency [1] 15.8 µM | Potency [9] 4.77 µM | Potency [11] 2 µM
inactive: Potency [2] > 46 µM | Potency [3] > 46 µM | outcome [8] | Potency [10] | activity change, negative = inhibition ([4]; at 57.5 µM (top of the series)) -5.07% | Potency [12] | Potency [5] | Potency [6] | Potency [7]
-11.4%: max response [4, 21]
-18.1%: max response [4, 22]

O=C(O)[C@@H]1C[C@H]2C[C@@H](CP(=O)(O)O)CC[C@H]2CN1
inactive: Potency [2] > 46 µM | Potency [3] > 46 µM | activity change, negative = inhibition ([4]; at 57.5 µM (top of the series)) -1.59% | Potency [12] | Potency [5] | Potency [6] | Potency [7]
-11.2%: max response [4, 22]
-9.16%: max response [4, 21]

Oc1ccc2c3c1O[C@H]1c4[nH]c5c(c4C[C@@]4(O)[C@@H](C2)N(CC2CC2)CC[C@]314)C[C@]1(O)[C@H]2Cc3ccc(O)c4c3[C@@]1(CCN2CC1CC1)[C@@H]5O4
16.4%: max response [4, 21]
18.7%: max response [4, 22]
inactive: Potency [2] > 46 µM | Potency [3] > 46 µM | outcome [8] | Potency [9] | activity change, negative = inhibition ([4]; at 57.5 µM (top of the series)) -0.108% | Potency [5] | Potency [6] | Potency [7]

CN1C[C@H](CNC(=O)OCc2ccccc2)C[C@H]2c3cccc4c3c(cn4C)C[C@@H]21
inactive: activity change, negative = inhibition ([13]; at 17.2 µM (top of the series)) -3.47% | outcome [14] | Potency [2] > 20.6 µM | Potency [3] > 20.6 µM and > 46 µM | outcome [8] | Potency [9] | activity change, negative = inhibition ([4]; at 25.7 µM (top of the series)) -3.64% | Potency [5] | Potency [6] | Potency [7]
-21.4%: max response [4, 21]
-20.5%: max response [4, 22]

COc1ccc(-n2nc(C(F)(F)F)cc2-c2ccc(Cl)cc2)cc1
-37.8%: max response [4, 22]
-38.3%: max response [4, 21]
inactive: outcome [15] | outcome [14] | Potency [2] > 46 µM | Potency [3] > 46 µM | outcome [16] | Potency [10] | outcome [17] | outcome [18] | outcome [19] | outcome [20] | activity change, negative = inhibition ([4]; at 57.5 µM (top of the series)) -0.483% | Potency [6] | Potency [7]
active: Potency [1] 0.501 µM | activity change, negative = inhibition ([13]; at 38 µM (top of the series)) -91.5%

CC(C)(C)c1o[nH]c(=O)c1C[C@H](N)C(=O)O
-7.95%: max response [4, 22]
inactive: outcome [15] | Potency [1] | activity change, negative = inhibition ([13]; at 38 µM (top of the series)) -2.55% | outcome [14] | Potency [2] > 46 µM | Potency [3] > 46 µM | outcome [8] | Potency [9] | outcome [16] | Potency [11] | outcome [17] | outcome [18] | outcome [19] | outcome [20] | activity change, negative = inhibition ([4]; at 57.5 µM (top of the series)) 1.88% | Potency [12] | Potency [5] | Potency [6] | Potency [7]
-7.92%: max response [4, 21]

N[C@@H](CCP(=O)(O)O)C(=O)O
-9.13%: max response [4, 22]
inactive: activity change, negative = inhibition [15] 9.69% [at 7.69 µM] | activity change, negative = inhibition ([13]; at 7.69 µM (top of the series)) 3.73% | activity, negative = inhibition [14] 11.7% [at 7.69 µM] | Potency [2] > 46 µM | Potency [3] > 46 µM and > 9.22 µM | outcome [8] | Potency [9] | activity change, negative = inhibition ([4]; at 57.5 µM (top of the series)) -1.66% | Potency [5] | Potency [6] | Potency [7]
-5.2%: max response [4, 21]

N#CC(C#N)=Cc1ccc([N+](=O)[O-])c(O)c1
inactive: outcome [14] | Potency [2] > 46 µM | Potency [3] > 46 µM | outcome [8] | Potency [9] | outcome [16] | Potency [10] | outcome [17] | outcome [18] | outcome [19] | outcome [20] | Potency [6] | Potency [7]
active: Potency [1] 31.6 µM

CN1CCc2cc(O)cc3c2C1Cc1ccc(O)c(O)c1-3 (configuration not stated)
active: Potency [6] 18.9 µM
inactive: Potency [7]

CC(C)[C@@H]1CN[C@H](C(=O)O)[C@@H]1CC(=O)O
17.2%: max response [4, 22]
inactive: Potency [2] > 46 µM | Potency [3] > 46 µM | outcome [8] | activity change, negative = inhibition ([4]; at 57.5 µM (top of the series)) 5.36% | Potency [12] | Potency [5] | Potency [6] | Potency [7]
14.8%: max response [4, 21]

CCCN[C@@H]1CCc2c(OC)cccc2[C@@H]1C
inactive: Potency [2] > 46 µM | Potency [3] > 46 µM | Potency [9] | activity change, negative = inhibition ([4]; at 57.5 µM (top of the series)) -0.687% | Potency [12] | Potency [5] | Potency [6] | Potency [7]
active: Potency [11] 0.251 µM
-24%: max response [4, 22]
-20.9%: max response [4, 21]
